GLP1R cytotox – cytotoxic in the GLP-1 receptor inverse agonist counter-screen; HEK293 cAMP-luciferase reporter cells, luminescence, 24 h; Potency, µM (doses to about 38.3 µM), for the others: at the top dose activity change, negative = inhibition, usual class: inhibitors; 410,000 compounds, 0.13% hits;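 further: loss of luciferase light is scored as toxicity; potency means the concentration at half of the fitted maximal effect; on the % scale 0 is the no-effect control and ±100 the full control effect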
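MLSMR compounds, 24 hr on cells at 37 deg C/5% CO2; luminescence after luciferase reagent (12 min RT). Inhibition counted as the undesired cytotoxic outcome.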
DRD3 antagonist – antagonists of human D3 dopamine receptor; P35462; D3R cells, DiscoveRx beta-arrestin luminescence, antagonist mode; active compounds read low; max response, negative = inhibition, %; 360,000 compounds, 2.5% hits; AID 652054; in the data active means max response below about -50%; inconclusive means no clear call, values can overlap the other calls; further: on the % scale 0 is the no-effect control and ±100 the full control effect
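Cells plated overnight at 1500 cells/well, then exposed to library compounds with dopamine controls for 90 minutes at 37 degrees C. DiscoveRx reagent added for 30–60 minutes at room temperature; luminescence read, quantitative HTS format.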
ClpP mod – qHTS Assay for Activators of ClpP; Potency, µM (series often up to 57.5 µM), inactives show at the highest dose activity change, negative = active; ATP-dependent Clp protease proteolytic subunit (Bacillus subtilis (strain 168)), P80244; 340,000 compounds, 1.9% hits; purified B. subtilis ClpP, FRET peptide cleavage, 20 min; active means well fitted falling curve with a large enough effect; inconclusive means small, poorly fitted or top-dose-only effect; inactive means no such curve, though single readings can be large or run the other way; further: potency means the concentration at half of the fitted maximal effect; the source files actives as falling curves though it sought activators and does not explain the sign; nearly all actives have a fitted effect of over 65% in size
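ClpP 10 microg/mL final, pH 8 Tris/KCl buffer with BSA, glycerol, Tween-20; compound pinned in; FRET-FV substrate; RT 20 min; Ex320/Em430; ΔFRET vs ADEP 5.8 microM, DMSO, no enzyme.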
GLP-1R agonist – activates the human GLP-1 receptor; P43220; HEK293 GLP-1R CRE-luciferase, luminescence, 4-6 h; cells express a hypersensitive GLP-1R form; Potency, µM (top dose mostly 45.6 µM), for inactives: at the highest dose activation, usual class: activators; 380,000 compounds, 0.007% hits; further: potency means the concentration at half of the fitted maximal effect; % of control where 0% means no effect
GLP1R inv ag – acts as inverse agonist at human GLP-1 receptor. Potency, µM (doses to about 38.3 µM), without a hit: at the highest dose activity change, negative = inhibition, most hits filed as inhibitors. P43220. 410,000 compounds, 1.6% hits. HEK293 GLP-1R CRE-luciferase, luminescence, 24 h; GLP-1R form is constitutively active; further: potency means the concentration at half of the fitted maximal effect; on the % scale 0 is the no-effect control and ±100 the full control effect; nearly all actives have a fitted effect of over 55% in size
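Inverse agonists were sought by their lowering of basal cAMP reporter luciferase output in HEK293 cells stably carrying constitutively active human GLP-1R, after 24 h compound treatment.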
DRD3 agonist – activates the human D3 dopamine receptor. max activation, %. 410,000 compounds, 0.58% hits. AID 652048. D3R DiscoveRx beta-arrestin cells, luminescence, 90 min. P35462; in the data active means max activation above about 30%; further: 0% is about no effect
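Agonist mode: compounds and dopamine controls were applied to plated cells for 90 min at 37 degrees C after an overnight attachment at 1500 cells/well. Luminescent read-out followed 30 - 60 minutes at room temperature with DiscoveRx detection reagent.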
Active calls of the source: *; i = inactive; ? = inconclusive; / = not tested or not shown. An excerpt weighted towards active compounds, which were near 5.7% of everything screened. Unless noted, the call rests on the fitted dose curve; in most records, active means well fitted curve in the direction sought with a large enough effect; inconclusive means small, poorly fitted or top-dose-only effect, or another doubt; inactive means no such curve, though single readings can be large; an effect the other way counts as inactive or inconclusive.

SMILES	GLP1R cytotox	DRD3 antagonist	ClpP mod	GLP-1R agonist	GLP1R inv ag	DRD3 agonist
Cc1cccc(NC(=O)c2cc([N+](=O)[O-])ccc2Cl)c1O	-5%	-5	/	0%	?	0
CN(C)S(=O)(=O)c1cccc(C(=O)NCC(=O)NC2CCN(Cc3ccccc3)CC2)c1	16%	-8	/	0%	-13%	-20
CC(=O)C[C@H]1c2cc(F)cc(F)c2S(=O)(=O)N1C1CCN(Cc2ccccc2)CC1	/	/	0%	/	/	/
CC(NC(=O)Cn1c(-c2cccs2)cc2cc(F)ccc21)c1ccccc1 (centres undefined)	6%	/	28µM*	/	17%	7
O=C(NCC1CC1)c1onc(CSc2ccc(F)cc2)c1C(=O)NCC1CC1	7%	37	-1%	-1%	?	6
Fc1ccc(-c2nc3ccc(Br)cn3c2Cc2ccccc2)cc1	-13%	4	-11%	17%	8.9µM*	-5
CC(C)(C)NC(=O)CN(C(=O)CCC(=O)Nc1nccs1)c1ccccc1F	0%	11	-2%	-1%	1%	-1
O=C(COC(=O)c1ccc(Cl)nc1)NCc1ccc(F)cc1	3%	-50*	-1%	0%	-3%	-8
Cc1cc(Br)ccc1OCCCCN1CCC(C)CC1	?	-76*	2%	8%	0%	-27
Cn1cnc(S(=O)(=O)N2CCC(C(=O)N3CCN(c4ccccc4F)CC3)CC2)c1	-7%	/	3%	/	6%	-5
CCOC(=O)C(=NCC1CCCO1)NNc1cc(Cl)ccc1Cl (centres undefined)	5%	-20	/	20%	11µM*	-2
CCNc1nc(NCC)nc(-n2nc(C)cc2C)n1	-12%	-13	1%	-1%	5%	-10
Cc1ccsc1/C=N/n1cnnc1	19%	-13	/	17%	5%	1
N#Cc1ccc(CSc2nnc(-c3c[nH]c4ccccc34)n2-c2ccccc2)cc1	-28%	0	/	7%	6.3µM*	-9
COC(=O)C1=C(C(=O)OC)[C@@H]2N(Cc3ccccc3)c3ccccc3[C@@]23C[C@@H](C(=O)OC)N(C(=O)c2cc(C)oc2C)C3=N1	-3%	-14	2%	-3%	11µM*	-15
CCCCN(C)CCNC(=O)c1cc2c(-c3ccccc3F)nn(C)c2s1	-22%	-95*	25µM*	0%	10µM*	-38
CCOC(CNCc1cc(C)c2[nH]c3ccccc3c2c1C)OCC	?	-8	-2%	4%	?	-2
CCn1cnc2c(=O)oc3ccc(S(=O)(=O)N4CCN(c5cc(C)ccc5C)CC4)cc3c21	-8%	/	-13%	/	5%	7
CN(C)c1ccc(CNC(=O)C2CCN(Cc3cc4ccccc4n3Cc3ccccc3)CC2)cc1	2%	/	-25%	/	?	-22
COc1ccc(/C=N/NC(=O)Cc2cccs2)cc1	3%	-27	3%	26%	0%	-7
O=C(N/N=C/c1ccccc1O)c1ccc2c(c1)OCO2	83%	1	/	11%	?	1
O=c1oc2ccccc2cc1-c1nc(-c2ccccc2)no1	-8%	-10	28µM*	3%	7%	3
CCC1CCCCN1S(=O)(=O)c1ccc(C(=O)Nc2sc3c(c2C(=O)NC)CCC3)cc1 (centres undefined)	2%	/	-1%	5%	-18%	-8
COC(=O)[C@@]12C[C@@H](CC(=O)NCc3cccc(C(F)(F)F)c3)C(=O)N(Cc3cccc4ccccc34)C1=CCC(C)(C)C2	-15%	-4	-3%	/	?	0
CCC[C@@H]1O[C@@H]2C[C@@H]3[C@H]4CCC5=CC(=O)C=C[C@@]5(C)[C@H]4[C@H](O)C[C@@]3(C)[C@@]2(C(=O)CO)O1	/	/	/	-1%	/	/
SMILES	GLP1R cytotox	DRD3 antagonist	ClpP mod	GLP-1R agonist	GLP1R inv ag	DRD3 agonist
C#CCOCCOCCOCCNc1nc(N2CCN(C(=O)[C@H]([C@@H](C)CC)n3cc([C@@H](N)CC(C)C)nn3)CC2)nc(N2CCN(C(=O)[C@H](Cc3ccc(O)cc3)n3cc([C@@H](N)C(C)CC)nn3)CC2)n1 (some centres undefined)	3%	-50*	1%	-3%	16%	-74
Cc1ccc(S(=O)(=O)/N=C2\C(=O)c3ccccc3C([O-])=C2n2cc[n+](CCC(C)C)c2)cc1	-25%	-76*	1%	-8%	0%	12
Cc1cc(C)c(N2CCN(S(=O)(=O)N3CCCCCC3)CC2)c(C)c1	18%	-17	-6%	-18%	10µM*	2
Cn1c(N)c(C(=O)COC(=O)c2cc(C3CC3)nc3ccccc23)c(=O)n(C)c1=O	6%	125	?	-1%	16%	36*
O=C(CN(c1cc(C(F)(F)F)ccc1Cl)S(=O)(=O)c1ccccc1)NCCc1ccccc1	5%	/	-2%	-13%	?	0
Cc1oc(-c2ccccc2Cl)nc1CS(=O)(=O)CC(=O)NC(C)CCc1ccccc1 (centres undefined)	-11%	/	-1%	-3%	10µM*	-7
CCCCN(C)c1ncnc2c1cnn2-c1cccc(Cl)c1	23%	/	-12%	/	-3%	-3
CCc1nc2ccc(C(=O)N(CC)CCN(C)C)cn2c1N(C)Cc1cccs1	7%	-18	-5%	-3%	-23%	-15
CCNC(=O)c1ccc2c(c1)nc1n2CCCCC1	-7%	/	1%	/	-8%	-18
COc1ccc2oc(C(=O)OCC(=O)Nc3ccc(OC)c(S(N)(=O)=O)c3)c(C)c2c1	4%	8	28µM*	2%	9%	-8
CN1CCN(C(=O)c2ccccc2NS(=O)(=O)c2ccc(F)cc2)CC1	2%	-63*	-2%	4%	12%	-23
S=C(Nc1ccccc1Cl)NC1CCN(Cc2ccccc2)CC1	-13%	-84*	-5%	-20%	?	-7
COc1cc(OC)c2ccc(=O)oc2c1C(CCN1CCN(c2ccccc2)CC1)c1ccc(N(C)C)cc1 (centres undefined)	3%	-115*	-3%	0%	1%	-62
Cc1cccc(/C=C2/Sc3ccc(C(=O)NCCN4CCCC4)cc3NC2=O)c1	?	-7	-2%	11%	?	-11
COc1ccc(C2c3ccc4ccccc4c3Oc3ncn(CCCO)c(=N)c32)cc1 (centres undefined)	?	-2	/	16%	5.6µM*	17
COC(=O)C1(C(=O)OC)C2CCCCC2N(S(=O)(=O)c2ccc(C)cc2)[C@@H]1CC(C)=O (some centres undefined)	12%	5	-6%	/	-18%	-2
CCN1CCSc2ccc(C(=O)NCc3cccc(Br)c3)cc21	2%	?	4%	18%	10µM*	-15
Cc1noc(NS(=O)(=O)c2ccc(NC(=O)CSc3n[nH]c(-c4ccccc4)n3)cc2)c1C	-5%	?	0%	-8%	3%	0
CN1CCN(CCC(=O)N/N=C/c2ccccc2F)CC1	4%	3	/	2%	8%	8
COc1ccccc1N1CCN(CC(O)COc2ccc(S(=O)(=O)N3CCOCC3)cc2)CC1 (centres undefined)	?	-81*	-1%	18%	14%	-31
COc1ccc(CNC(=O)N2CCc3nc(Nc4cc(OC)c(OC)c(OC)c4)ncc3C2)cc1	-15%	15	-3%	1%	-13%	10

Screening data as filed in PubChem.
